# Results from the supplement of paper PMC7530171.
# Values joined by “and” are separate entries in the source; they are usually repeats but may differ in a detail not shown here. Identical values can stand only once. Counter-ions that a name gives are not always drawn. ± gives the standard deviation.
# Columns and labels:
# [1] = system: THP-1; assay: THP-1 cell loss relative to DMSO control; higher = more host cell loss (toxicity); extreme values may be limits of the assay; conditions: 10 µM; 4 days; infection: M. tuberculosis H37Rv
# Experimental: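 OICR kinase inhibitor library screened in duplicate at 10 uM against M. tuberculosis-infected THP-1 macrophages, 4 days at 37 C. THP-1 cell loss (cytotoxicity or loss of adherence) was quantified from Hoechst-stained nuclei counts by high-content imaging and normalised to the 1% DMSO control; 100 = complete loss of host cells.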
# [2] = system: THP-1 macrophages infected with Mycobacterium tuberculosis H37Rv; assay: intracellular M.tb growth inhibition relative to DMSO (0) and 4 uM bedaquiline (100); higher = stronger inhibition of intracellular bacterial growth; conditions: 10 µM; 4 days
# Experimental: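 OICR kinase inhibitor library screened in duplicate at 10 uM against THP-1 macrophages (PMA-differentiated) infected with M. tuberculosis H37Rv-pTEC27 (tdTomato RFP), 4 days at 37 C. Rows with complete host cell loss (placeholder inhibition 0, cell loss 100) were removed.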
Compound,THP-1 cell loss [1],intracellular M.tb growth inhibition [2]
Cc1cc(C(C)Nc2ccccc2)c2nc(N3CCOCC3)cc(=O)n2c1 (centres undefined),10.5 ± 5.8%,-38.7 ± 24%
O=C1NCCCc2c1oc1ccc(O)cc21,6.23 ± 8.8%,11 ± 28%
CN(C)C/C=C/C(=O)Nc1cc2c(Nc3ccc(F)c(Cl)c3)ncnc2cc1O[C@H]1CCOC1,77.6 ± 2.9%,
N#C/C(=C(/N)Sc1ccc(N)cc1)c1ccccc1C(F)(F)F,78.2 ± 4.7%,5.44 ± 36%
COc1cc2nccc(Oc3ccc(NC(=O)NC4CC4)c(Cl)c3)c2cc1C(N)=O,20.6 ± 14%,-42.3 ± 140%
COc1cc(N2CCC(N3CCN(C)CC3)CC2)ccc1Nc1ncc(Cl)c(Nc2ccccc2S(=O)(=O)C(C)C)n1,26.4 ± 0.6%,-4.08 ± 19%
CCN(CC)CCNC(=O)c1ccc2nc(-c3ccccc3)c(-c3ccc(CN4CCC(n5c(=O)[nH]c6ccccc65)CC4)cc3)nc2c1 [Merck-22-6],100%,
O=C(c1ccc(Nc2nccc(-c3cc4ccccc4s3)n2)cc1)N1CCC(N2CCCC2)CC1,100%,
CN1CCC(COc2cnc(-c3cccc(Cn4nc(-c5cccc(C#N)c5)ccc4=O)c3)nc2)CC1,90.4 ± 14%,48.3 ± 68%
Cc1cc(Nc2ncc3cc(-c4c(Cl)cccc4Cl)c(=O)n(C)c3n2)ccc1F,88.1 ± 17%,4.79 ± 6.8%
CN(C)c1ccc(/C=C2/C(=O)Nc3ccccc32)cc1,20.5 ± 18%,5.91 ± 3.3%
CNc1nccc(-c2cccnc2Oc2cc(C(=O)Nc3cccc(C(F)(F)F)c3)ccc2C)n1,100%,
Cc1[nH]c(/C=C2\C(=O)Nc3cc(-c4ccccc4)ccc32)c(C)c1CCC(=O)O,6.62 ± 9.4%,-5.41 ± 25%
O=c1[nH]ccc2c(S(=O)(=O)N3CCCNCC3)cccc12 [HA 1100 hydrochloride],0%,-142 ± 180%
O=C(Nc1cc(Cl)cc2c1[nH]c1cnccc12)c1cccnc1 [PS1145 dihydrochloride],48.1 ± 24%,
CCN1/C(=C/C(C)=O)Sc2ccc(OC)cc21,12.5 ± 2.4%,-98.4 ± 120%
Cc1ccc(S(=O)(=O)Nc2nc3ccccc3nc2Nc2ccc3nsnc3c2)cc1,40.9 ± 5.2%,
Cc1ccc(NC(=O)c2cccc(C(C)(C)C#N)c2)cc1Nc1ccc2ncn(C)c(=O)c2c1,100%,
CC[C@H](Nc1ncnc2[nH]cnc12)c1nc2cccc(F)c2c(=O)n1-c1ccccc1,35.9 ± 6.3%,-236 ± 290%
CN(C)C[C@@H]1CCn2cc(c3ccccc32)C2=C(C(=O)NC2=O)c2cn(c3ccccc23)CCO1,100%,
C=CC(=O)Nc1cc2c(Nc3ccc(F)c(Cl)c3)ncnc2cc1OCCCN1CCOCC1,100%,
O=C(Nc1cc(C(F)(F)F)cc(C(F)(F)F)c1)c1cc(Cl)ccc1O,53 ± 46%,
Cc1c(NC(=O)OC[C@@H]2COCCN2)cn2ncnc(Nc3ccc4c(cnn4Cc4cccc(F)c4)c3)c12,16.7 ± 9.5%,
COc1cc2ncnc(Nc3ccc(Cl)cc3F)c2cc1OC,0.676 ± 0.63%,48.4 ± 20%
C=CC(=O)Nc1cccc(Oc2nc(Nc3ccc(N4CCN(C)CC4)cc3OC)ncc2Cl)c1,42.4 ± 7.4%,

Compound,THP-1 cell loss [1],intracellular M.tb growth inhibition [2]
Cc1ccc(C(=O)Nc2cccc(C(F)(F)F)c2)cc1-c1ccc2nc(NCCN3CCOCC3)ncc2c1,100%,
COc1cc2ncnc(Nc3cccc(Cl)c3)c2cc1OC [Tyrphostin AG 1478 mesylate],41.5 ± 9.7%,
COc1ccc(Cl)cc1NC(=O)Nc1cc(C)nc2ccccc12,9.3 ± 13%,59.1 ± 9.6%
Nc1nc(OCC2CCCCC2)c2[nH]cnc2n1,3.9 ± 5.5%,
CCN(CCO)CCCOc1ccc2c(Nc3cc(CC(=O)Nc4cccc(F)c4)[nH]n3)ncnc2c1,7.76 ± 6.5%,-51.3 ± 83%
COc1ccc(-c2ccc3c(N4CCOC[C@@H]4C)nc(N4CCOC[C@@H]4C)nc3n2)cc1CO,40.8 ± 2.5%,-202 ± 240%
CCOc1cc(/C=C(\C#N)C(N)=O)cc(CSc2ccccc2)c1O,10.3 ± 14%,-116 ± 140%
CS(=O)(=O)c1cccc(CNc2nc(Nc3ccc4c(c3)CCC(=O)N4)ncc2C(F)(F)F)c1,56.3 ± 6%,
N#CCNC(=O)c1ccc(-c2ccnc(Nc3ccc(N4CCOCC4)cc3)n2)cc1,100%,
Cn1cc(-c2cnc3ccc4ccc(CS(=O)(=O)NCc5ccccn5)cc4c(=O)c3c2)cn1,52.3 ± 67%,-162 ± 230%
COc1cc2ncnc(Nc3cccc(Br)c3)c2cc1OC,72.7 ± 4%,-64 ± 39%
c1ccc(-c2[nH]ncc2-c2ccnc3ccccc23)nc1,0%,2.68 ± 17%
Cc1ccc(NC(=O)c2ccc(CN3CCN(C)CC3)cc2)cc1Nc1nccc(-c2cccnc2)n1 [Imatinib (free base)],3.31 ± 4.7%,33.2 ± 16%
OCCC#Cc1nc(-c2ccc(F)cc2)c(-c2ccncc2)n1CCCc1ccccc1,66.42 ± 0.12%,14.2 ± 4.9%
Nc1ccc(-c2cccc3c(=O)cc(N4CCOCC4)oc23)cc1,39.6 ± 3.5%,-49 ± 35%
c1cc(OCCN2CCCCC2)cc(-c2n[nH]c3ccc(-c4nnc[nH]4)cc23)c1,3.37 ± 4.8%,-65.3 ± 120%
NC(=O)c1ccc2nc(-c3ccc(Oc4ccc(Cl)cc4)cc3)[nH]c2c1 [Chk2 Inhibitor II],48.8 ± 4.4%,38.6 ± 14%
O=C(Nc1cccc(Cl)c1)Nc1ncc(CCNc2ncnc3ccsc23)s1,80.2 ± 4.3%,-53.6 ± 76%
CCN(CCCOc1ccc2c(Nc3cc(CC(=O)Nc4cccc(F)c4)[nH]n3)ncnc2c1)CCOP(=O)(O)O,7.93 ± 5.5%,-79.3 ± 96%
CC(C)CCN1c2nc(Nc3cc(F)c(O)c(F)c3)ncc2N(C)C(=O)C1C (centres undefined),56.5 ± 6.2%,-228 ± 190%
COc1ccc(-c2ccc3c(N4CCOCC4)nc(N4C[C@@H](C)O[C@@H](C)C4)nc3n2)cc1CO,53.5 ± 18%,-282 ± 370%
CCOc1cc2ncc(C#N)c(Nc3ccc(OCc4ccccn4)c(Cl)c3)c2cc1NC(=O)/C=C/CN(C)C [Neratinib],55.4 ± 63%,-146 ± 210%
FC(F)c1nc2ccccc2n1-c1nc(N2CCOCC2)nc(N2CCOCC2)n1,35.9 ± 1.9%,-26.3 ± 5.5%
Cn1c(=O)c(Oc2ccc(F)cc2F)cc2cnc(NC3CCOCC3)nc21,17.2 ± 6.1%,-140 ± 130%
CN1CCN(CCOc2cc(OC3CCOCC3)c3c(Nc4c(Cl)ccc5c4OCO5)ncnc3c2)CC1,20.5 ± 7%,44.4 ± 16%

Compound,THP-1 cell loss [1],intracellular M.tb growth inhibition [2]
CN(C)CCOc1ccc(-c2nc(-c3ccncc3)c(-c3ccc4c(c3)CC/C4=N\O)[nH]2)cc1,72.3 ± 11%,35.2 ± 75%
Cc1cc(Nc2nc(N[C@@H](C)c3ccc(F)cc3)c(C#N)cc2F)n[nH]1,39 ± 9.1%,-124 ± 150%
CC(C)n1nc(-c2cc3cc(O)ccc3[nH]2)c2c(N)ncnc21,92.9 ± 10%,14.1 ± 20%
Cc1[nH]c(/C=C2\C(=O)Nc3ccc(S(=O)(=O)N(C)c4cccc(Cl)c4)cc32)c(C)c1C(=O)N1CCN(C)CC1,65.8 ± 13%,41.9 ± 66%
COc1cc(Nc2ncc3c(n2)-c2ccc(Cl)cc2C(c2c(F)cccc2OC)=NC3)ccc1C(=O)O,8.63 ± 10%,-73.6 ± 120%
CN1C(=O)C(Cc2c[nH]c3ccccc23)NC1=S (centres undefined) [Necrostatin-1],2.6 ± 3.7%,-8.08 ± 36%
Cc1ccc(NC(=O)c2ccc(CN3CCN(C)CC3)cc2)cc1Nc1nc(-c2cccnc2)cs1 [Masitinib mesylate],62.9 ± 7.5%,95.5 ± 1.8%
COc1cc(OC)c(C=C2C(=O)Nc3ccccc32)c(OC)c1,45.3 ± 6.7%,4.9 ± 6.5%
COC(=O)Nc1ccc(-c2nc(N3CCOCC3)c3cnn(C4CCN(C(=O)OC)CC4)c3n2)cc1,35.6 ± 0.38%,-222 ± 330%
COCC(=O)NC/C=C/c1ccc2ncnc(Nc3ccc(Oc4ccc(C)nc4)c(C)c3)c2c1,25.9 ± 5.7%,5.71 ± 95%
COc1cc(Oc2ccnc3cc(OC)c(OC)cc23)ccc1NC(=O)NC(C)c1nccs1 (racemic),10.7 ± 4.6%,-40.9 ± 140%
O=C1Nc2ccc(I)cc2/C1=C/c1cc(Br)c(O)c(Br)c1,20.5 ± 16%,9.15 ± 48%
Nc1ncnc2n[nH]c(Nc3ccc(F)cc3)c12,24% and 11%,-2.38% and 4.47%
NC(=O)c1ccc2[nH]ccc2c1,50 ± 71%,10.6 ± 2.2%
CNc1cc2c(Nc3cccc(Br)c3)ncnc2cn1,78.2 ± 5.8%,30.2 ± 36%
Cc1cc(N2CCOCC2)cc2[nH]c(-c3c(NC[C@@H](O)c4cccc(Cl)c4)cc[nH]c3=O)nc12,21.7 ± 10%,-36.6 ± 15%
COc1cc2ncc(-c3ccccc3)nc2cc1OC [Tyrphostin AG-1296],0%,1.21 ± 2%
O=C1NCc2c1c1c3ccccc3[nH]c1c1[nH]c3ccccc3c21,35.8 ± 3.5%,37.2 ± 30%
Cc1cnc(-c2cnc(NCCNc3ccc(C#N)cn3)nc2-c2ccc(Cl)cc2Cl)[nH]1,13.7 ± 5%,7.29 ± 24%
COc1cc2ncnc(Nc3ccc(F)c(Cl)c3)c2cc1OCCCN1CCOCC1 [Gefitinib],12.5 ± 5.5%,54.4 ± 28%
CC(C)c1cc(/C=C(\C#N)C(=O)NCCCc2ccccc2)cc(C(C)C)c1O [Tyrphostin SU 1498],30.1 ± 12%,50.29 ± 0.083%
Cn1cc(-c2ccc3nnc(C(F)(F)c4ccc5ncccc5c4)n3n2)cn1,13.4 ± 19%,-109 ± 120%
Oc1ccc(-c2nc(-c3ccc(F)cc3)c(-c3ccncc3)[nH]2)cc1,8.45 ± 0.56%,8.19 ± 7.9%
